Assay results from ChEMBL document CHEMBL4513146, “CO-ADD screening of Karazin Kharkiv National University (Ukraine) compounds”.
Results with a measured potency or affinity are listed apart.

How the values were obtained:
[1] = system: Staphylococcus aureus; settings: Concentration 32 ug.mL-1;; ASSAY_TEST Inhibition of Bacterial Growth; detection method Absorption (OD600); MEDIA CAMHB; plate type 384well; NBS; CORNING #3640; time 18 hr
[2] = system: Escherichia coli; settings: Concentration 32 ug.mL-1;; ASSAY_TEST Inhibition of Bacterial Growth; detection method Absorption (OD600); MEDIA CAMHB; plate type 384well; NBS; CORNING #3640; time 18 hr

| Structure (SMILES) | Inhibition [1] [%] | Inhibition [2] [%] |
| --- | --- | --- |
| Cc1cccc(CN(c2cccc(F)c2)S(=O)(=O)c2ccc3nncn3c2)c1 | -2.24 | -9.18 |
| COc1ccccc1-n1ccn2c(=O)n(Cc3ccc(F)cc3Cl)nc2c1=O | 9.6 | -2.36 |
| COc1ccccc1N1CCN(C(=O)Cn2nc3c(Oc4ccc(C)cc4)nccn3c2=O)CC1 | 6.41 | 0.36 |
| CCCn1c(=O)c2sccc2n2c(CCC(=O)NCCC34CC5CC(CC(C5)C3)C4)nnc12 | 0.48 | -2.55 |
| Cc1c(Cl)cccc1-n1ccn2c(=O)n(Cc3cccc(F)c3)nc2c1=O | 9.54 | -6.71 |
| COc1ccc(N2CCN(C(=O)Cn3nc4ccc(S(=O)(=O)C(C)(C)C)nn4c3=O)CC2)cc1 | 12.76 | 0.99 |
| CC(C)Cn1c(=O)c2sccc2n2c(=O)n(Cc3ccc(N4CCCC4=O)cc3)nc12 | -1.91 | -2.57 |
| CC(C)c1ccc(N(Cc2cc(F)cc(F)c2)S(=O)(=O)c2cccn3cnnc23)cc1 | 8.68 | -1.47 |
| O=C(Cn1nc2ccc(SC3CCCCC3)nn2c1=O)NCc1ccc(Cl)cc1 | 6.56 | -1.29 |
| COc1ccc(-n2ccn3c(=O)n(Cc4ccccc4Cl)nc3c2=O)cc1Cl | 3.32 | 3.28 |
| CCc1ccccc1NC(=O)CSc1nnc2ccc(C(=O)Nc3cccc(F)c3)cn12 | 19.17 | 1.35 |
| COc1cccc(Sc2nc3ccccc3n3c(=O)n(CC(=O)Nc4cccc(C#N)c4)nc23)c1 | 2.4 | -6.13 |
